Laboratory results from PubChem BioAssay (NCATS).
Records with an inconclusive call do not appear. The source made the active and inactive calls. Calls come from the whole dose curve; as a rule, active = well fitted curve in the direction sought with a large enough effect; inconclusive = small, poorly fitted or top-dose-only effect, or another doubt; inactive = no such curve, though single readings can be large; an effect the other way counts as inactive or inconclusive.

Key:
[1] = molecular target: Arylsulfatase A (Homo sapiens) (UniProt P15289); test: qHTS screen for enhancers of Arylsulfatase A (ASA1): LOPAC Validation Assay (AID 720538); note: potency is the fitted concentration of half-maximal effect
Procedure, shortened: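 Enhancer assay in patient-derived MLD fibroblasts carrying ASA-I179S: 48 h compound exposure at 37 C, then 14 h room-temperature pNCS turnover (0.5 mM final) in lysis buffer. Read by fluorescence at 525/598 nm after NaOH stop.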

[2] = qHTS for compounds that reverse cellular toxicity of Amyloid beta (A-beta) peptide in yeast: LOPAC Validation Assay (AID 720559); details: Potency: rescue of growth toxicity
Procedure, shortened: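 Rescue of A-beta toxicity was scored as yeast growth by 600 nm absorbance after 48 hr at 30 C with compound. Normalization used DMSO (negative) and equimolar ferric chloride plus clioquinol (positive).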

[3] = qHTS for Activators of Parkin Expression: LOPAC Validation Assay (NLuc Reporter) (AID 720572; note: potency is the fitted concentration of half-maximal effect)
Procedure, shortened: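 Neuronal cells with a Parkin promoter-driven FLuc/NLuc coincidence reporter were treated 24 h at 37 C in 7-point dose response (LOPAC). NLuc luminescence read after FLuc; signals normalized to DMSO and positive control (100%).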

[4] = qHTS for Activators of Parkin Expression: LOPAC Validation Assay (FLuc Reporter) (AID 720573)
Procedure, shortened: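 FLuc signal from Parkin-promoter coincidence reporter neuronal cells, normalized to DMSO and positive control (100%). Cells (1,500/well) pre-incubated 24 h, then exposed to LOPAC compounds in 7-point dose response for 24 h at 37 C, 5% CO2.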

Measured: Potency

Chain of Arylsulfatase A (Homo sapiens) (P15289 whole entry, looked up): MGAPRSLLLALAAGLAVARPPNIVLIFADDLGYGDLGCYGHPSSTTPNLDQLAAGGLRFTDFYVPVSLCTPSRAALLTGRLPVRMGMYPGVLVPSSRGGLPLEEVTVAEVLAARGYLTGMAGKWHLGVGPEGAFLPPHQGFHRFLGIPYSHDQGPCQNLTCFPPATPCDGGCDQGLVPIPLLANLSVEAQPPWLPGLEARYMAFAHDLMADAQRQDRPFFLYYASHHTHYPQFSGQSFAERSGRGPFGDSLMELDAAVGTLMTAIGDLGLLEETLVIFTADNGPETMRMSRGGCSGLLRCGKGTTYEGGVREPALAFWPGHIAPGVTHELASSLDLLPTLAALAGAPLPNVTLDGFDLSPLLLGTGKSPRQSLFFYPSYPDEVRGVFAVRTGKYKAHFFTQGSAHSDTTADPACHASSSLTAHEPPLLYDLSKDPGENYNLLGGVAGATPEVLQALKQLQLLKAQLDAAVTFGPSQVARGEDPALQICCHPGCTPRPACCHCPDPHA

Nc1nc(Nc2ccccc2)nc2c1ncn2[C@@H]1O[C@H](CO)[C@@H](O)[C@H]1O
inactive: all assays above

NCCNC(=O)c1ncsc1-c1cccc(F)c1
inactive: [1] | [2] | [3]

S=C(S)OC1CC2CC1C1CCCC21 (stereo not drawn)
inactive: all assays above

Cn1ncc(S(=O)(=O)Cc2ccccc2)c(Br)c1=O
inactive: all assays above

CCOC(=O)C1=C(C)NC(C)=C(C(=O)OCC)C1c1c(F)c(F)c(F)c(F)c1F
active: [3] 4.11 µM
inactive: all other assays above

NCCCS(=O)(=O)O
inactive: all assays above

CCCCCCCCc1ccc(-c2ccc(C(=O)O)cc2)cc1
inactive: all assays above

OC[C@H]1O[C@@H](n2cnc3c(Nc4ccccc4)ncnc32)[C@H](O)[C@@H]1O
inactive: [1] | [2] | [3]

N=c1ccn2c(n1)O[C@H]1[C@H](O)[C@@H](CO)O[C@H]12
inactive: all assays above

COc1cc(SC)ccc1C(=O)N1CCC(Cc2ccccc2)CC1
inactive: all assays above

CCOC(=O)N1CCN(/[N+]([O-])=N/Oc2ccc([N+](=O)[O-])cc2[N+](=O)[O-])CC1
inactive: all assays above

NCCSSCCN
inactive: all assays above

O=C(O)[C@@H]1C[C@H](C(=O)O)N1
inactive: all assays above

Ic1ccc(N2CCN(Cc3c[nH]c4ncccc34)CC2)cc1
inactive: all assays above

CCCCCCCCCCCCCCCCCC(=O)OC(CC(=O)O)C[N+](C)(C)C (stereo not drawn)
inactive: all assays above

CN1CCc2cccc3c2C1Cc1ccc(O)c(O)c1-3 (stereo not drawn)
inactive: all assays above

CC(=O)/C=C1\C(=O)N(C)c2ccccc21
inactive: [1] | [2] | [3]

Cc1ccccc1CNc1ncnc2c1ncn2C1OC(CO)C(O)C1O (stereo not drawn)
inactive: all assays above

Clc1ccc(N2CCN(Cc3c[nH]c4ncccc34)CC2)cc1
inactive: all assays above

CC(=O)N[C@H](C(=O)O)C(C)(C)SN=O
inactive: all assays above

O=P(O)(O)C(Cl)(Cl)P(=O)(O)O
inactive: all assays above

O=C1NC(=O)/C(=C/c2ccc(-c3ccc(F)cc3O)o2)S1
inactive: [1] | [2] | [3]

O=C(O)/C=C/C(O)c1ccc(Cl)cc1 (stereo not drawn)
inactive: all assays above

COc1ccccc1N1CCN(CCN(C(=O)c2ccc(I)cc2)c2ccccn2)CC1
inactive: all assays above

CC1(C)CCC=[N+]1[O-]
inactive: all assays above

OCC1O[C@H](O)C(Cl)C(O)C1O (stereo partly drawn)
inactive: [1] | [2] | [3]

CN1CCc2cc(O)c(O)cc2C(c2ccccc2)C1 (stereo not drawn)
active: [1] 21.3 µM
inactive: all other assays above

CCCC1(C)C(C#N)(C#N)C1(C#N)C#N
inactive: all assays above

COc1cccc(OC)c1OCCNCC1COc2ccccc2O1 (stereo not drawn)
inactive: all assays above

O=[N+]([O-])c1ccc2c(c1)S(=O)(=O)C=C2
inactive: all assays above

O=S(=O)(c1cccc2c(I)cccc12)N1CCCNCC1
inactive: all assays above

CCC1C(=O)OCC1Cc1cncn1C (stereo not drawn)
inactive: all assays above
